Three compounds from PubChem BioAssay (NCI) can be followed below.

Values joined by “and” are separate entries in the source; they are usually repeats but may differ in a detail not shown here. Identical values can stand only once. The panel holds about 83,000 compounds, 20% with a hit somewhere; the sample as a whole holds those more often.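 Cell lines were cultured in 96-well plates, exposed to a single compound concentration, and assessed for percent growth 48 hours later.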 Active and inactive are the calls of the source. Rule for the calls: active = growth percent below 10; inactive = the rest.

Holding throughout (test): NCI-60 one-dose screen, 48 h (100 = growth as untreated, 0 = no growth, -100 = all killed)
For one assay, the system named is HCT-15 colon. The note with it: 10 µM unless noted.
Another assay relates to HT29 colon. The note with it: 10 µM unless noted.
For the next assay, the system named is SNB-75 CNS. The note with it: 10 µM unless noted.
The next assay deals with SNB-19 CNS. The note with it: 10 µM unless noted.
For a further assay, the system named is U251 CNS. The note with it: 10 µM unless noted.
The test system of a further assay is PC-3 prostate. The note with it: 10 µM unless noted.
The subject of another assay is SK-MEL-5 melanoma. The note with it: 10 µM unless noted.
The next assay relates to UACC-62 melanoma. The note with it: 10 µM.
The next assay concerns LOX IMVI melanoma. The note with it: 10 µM unless noted.
Another assay concerns SK-MEL-28 melanoma. The note with it: 10 µM.
Another assay has as its system SK-MEL-2 melanoma. The note with it: 10 µM unless noted.
For another assay, the system named is EKVX NSCLC. The note with it: 10 µM unless noted.
A further assay deals with SN12C renal. The note with it: 10 µM unless noted.
For a further assay, the system named is UO-31 renal. The note with it: 10 µM unless noted.
In the next assay the test system is ACHN renal. The note with it: 10 µM unless noted.
The next assay concerns CAKI-1 renal. The note with it: 10 µM unless noted.
For a further assay, the system named is A498 renal. The note with it: 10 µM unless noted.
Another assay concerns HL-60(TB) leukemia. The note with it: 10 µM unless noted.
In another assay the test system is CCRF-CEM leukemia. The note with it: 10 µM unless noted.
A further assay relates to MOLT-4 leukemia. The note with it: 10 µM unless noted.

Turning to `COc1ccccc1/C=C(/C)[N+](=O)[O-]`, the growth is 32.3% (inactive) and 99.8% (inactive) in the assay with HCT-15 colon; 54.7% (inactive) and 88.8% (inactive) with HT29 colon; 68.3% (inactive) and 85% (inactive) with SNB-75 CNS; 73.9% (inactive) and 107% (inactive) in the assay with SNB-19 CNS; 83% (inactive) and 98.7% (inactive) with U251 CNS; 90.3% (inactive) and 84.7% (inactive) in the assay on PC-3 prostate. The growth was 80.3% (inactive) and 102% (inactive) with SK-MEL-5 melanoma; 58.1% (inactive) and 103% (inactive) with UACC-62 melanoma; 22.2% (inactive) and 92.2% (inactive) with LOX IMVI melanoma; 83.3% (inactive) and 116% (inactive) in the assay on SK-MEL-28 melanoma; 94.8% (inactive) and 85.9% (inactive) in the assay on SK-MEL-2 melanoma; 90.8% (inactive) and 98.4% (inactive) in the assay on EKVX NSCLC. Also, the growth with SN12C renal is 32.9% (inactive) and 99.3% (inactive); with UO-31 renal it was 78.7% (inactive) and 83.1% (inactive); in the assay with ACHN renal it was 71.1% (inactive) and 107% (inactive); in the assay on CAKI-1 renal it was 85.8% (inactive) and 95.1% (inactive); in the assay on A498 renal it was 99.1% (inactive) and 118% (inactive); in the assay with HL-60(TB) leukemia, 30.7% (inactive) and 92.7% (inactive). In addition, the growth with CCRF-CEM leukemia is 8.42% (active) and 99.5% (inactive); in the assay with MOLT-4 leukemia, 13.9% (inactive) and 102% (inactive).
As for `Oc1ccc(Cl)cc1Sc1cc(Cl)ccc1O`, the growth in the assay with HL-60(TB) leukemia was 81.8% (inactive).
Consider `CC[n+]1c(-c2ccccc2)c2cc(N)ccc2c2ccc(N)cc21`, for which the growth in the assay on HCT-15 colon is 88.9% (inactive); in the assay with HT29 colon it was 9.77% (active); in the assay with SNB-75 CNS it was -88.5% (active); in the assay on SNB-19 CNS, -5.17% (active); with U251 CNS, -2.55% (active); in the assay with PC-3 prostate it was 20.9% (inactive). Further, the growth in the assay on UACC-62 melanoma was -81.3% (active); in the assay with LOX IMVI melanoma, 13.5% (inactive); with SK-MEL-28 melanoma, -42.9% (active); with SK-MEL-2 melanoma, -60.1% (active); in the assay with EKVX NSCLC, 1.88% (active); in the assay on SN12C renal it was -16.5% (active). The growth in the assay on UO-31 renal is 63.5% (inactive); with ACHN renal, 54.4% (inactive); in the assay on CAKI-1 renal, 81% (inactive); in the assay with A498 renal, 60.4% (inactive); in the assay on HL-60(TB) leukemia, 23.7% (inactive); with CCRF-CEM leukemia, 27.5% (inactive). In the assay with MOLT-4 leukemia, the growth is 23.7% (inactive).
